PubChem BioAssay (Tox21)
Inconclusive results are not listed. A call without a number means that no potency is given here. Activity calls are given as the source filed them. Unless noted, the call rests on the fitted dose curve; in most records, active means well fitted curve in the direction sought with a large enough effect in the repeat runs; inconclusive means weak or mixed curves; inactive means no such curve, though single readings can be large; an effect the other way counts as inactive or inconclusive.

Experiments:
[1] = qHTS assay to identify small molecule agonists of the estrogen receptor alpha (ER-alpha) signaling pathway in the presence of an antagonist - cell viability counter screen (AID 1259386);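 further: series mostly up to about 92 µM; cells exposed to compounds for 22 h at 37 °C before the viability read; nearly all actives have a fitted effect of over 30% in size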
Method in brief: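 VM7Luc4E2 cells (endogenous full-length ER-alpha, 4×ERE-luciferase) were held 5 days in phenol red-free medium with 10% charcoal-stripped FBS, plated, then given 10.0nM ICI-182,780 and compounds at 15 concentrations for 22hr at 37C; viability read by CellTiter-Fluor fluorescence.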

[2] = molecular target: Progesterone receptor (Homo sapiens) (UniProt P06401); assay: qHTS assay to identify small molecule agonists of the progesterone receptor (PR) signaling pathway (AID 1346784; calls by dose curve; further: nearly all actives have a fitted effect of over 30% in size)
Method in brief: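 Agonist qHTS: compounds pinned onto 3,000 PR-UAS-bla HEK 293T cells per well in charcoal-stripped serum medium, 16hr at 37C, then beta-lactamase activity measured by LiveBLAzer FRET fluorescence after 2 hours at room temperature.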

[3] = molecular target: Progesterone receptor (Homo sapiens) (UniProt P06401); assay: qHTS assay to identify small molecule antagonists of the progesterone receptor (PR) signaling pathway (AID 1346795; active means well fitted inhibition curve with a large enough effect in the signal ratio in the repeat runs, not every such curve was filed as active; the % refers to the signal ratio; further: potency means the concentration at half of the fitted maximal effect)
Method in brief: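 Antagonist mode with agonist R5020 at 1 nM final and 16 hr incubation at 37C. Reporter was beta-lactamase driven by UAS in HEK293T (PR-UAS-bla), 2% charcoal-stripped serum; signal from LiveBLAzer FRET substrate, 2 hr at room temperature.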

[4] = qHTS assay to identify small molecule antagonists of the progesterone receptor (PR) signaling pathway - cell viability counter screen (AID 1346798); further: series mostly up to about 92 µM; nearly all actives have a fitted effect of over 50% in size
Method in brief: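 Cytotoxicity read as CellTiter-Glo luminescence (30 min, room temperature) in the same wells as the beta-lactamase readout. HEK293T PR-UAS-bla cells in charcoal-stripped 2% FBS received compound and R5020, then 16 h at 37C, 5% CO2.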

[5] = qHTS assay to identify small molecule agonists of the progesterone receptor (PR) signaling pathway - cell viability counter screen (AID 1346799; calls by dose curve; further: nearly all actives have a fitted effect of over 45% in size)
Method in brief: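 Cytotoxicity measured by CellTiter-Glo luminescence (30 min, RT) in the same wells as the PR beta-lactamase agonist read. Those HEK293T cells had 16 h compound treatment at 37 C in 2% charcoal-stripped FBS medium.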

[6] = qHTS assay to identify small molecule antagonists of the TGF-beta/Smad signaling pathway - cell viability counter screen (AID 1346824); further: nearly all actives have a fitted effect of over 50% in size
Method in brief: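 SBE-bla HEK 293T cells were plated overnight at 37 C, then given compounds in DMSO plus TGF-beta1 (added as 0.25 ng/mL solution) for 5 hr. After the bla read, CellTiter-Glo was added to the same wells and luminescence read after 30 min at room temperature.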

[7] = qHTS assay to identify small molecule agonists of the TGF-beta/Smad signaling pathway - cell viability counter screen (AID 1346829); further: top concentration of the series differs between compounds; nearly all actives have a fitted effect of over 45% in size
Method in brief: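 SBE-bla HEK 293T cells plated overnight, compound exposure 5 hr at 37 C. Viability read in the same wells by CellTiter-Glo luminescence after 30 min at room temperature, following the beta-lactamase read.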

[8] = molecular target: Thyrotropin-releasing hormone receptor (Homo sapiens) (UniProt P34981); assay: qHTS assay to identify small molecule antagonists of the thyrotropin-releasing hormone receptor (TRHR) signaling pathway (AID 1346877; active means well fitted inhibition curve with a large enough effect in the repeat runs, not every such curve was filed as active; further: series mostly up to about 51 µM)
Method in brief: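 TRHR-expressing HEK293 cells were seeded, cultured 18 h at 37 °C, then loaded with calcium dye for 2 h. Compounds were pre-incubated 5 min at room temperature before 1 nM TRH (final) was added, and kinetic fluorescence was recorded for 3 min.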

[9] = molecular target: Thyrotropin-releasing hormone receptor (Homo sapiens) (UniProt P34981); assay: qHTS assay to identify small molecule agonists of the thyrotropin-releasing hormone receptor (TRHR) signaling pathway (AID 1346891; calls by dose curve; further: series mostly up to about 58 µM)
Method in brief: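 Agonist-mode intracellular calcium readout: kinetic fluorescence over 3 min at 1 s intervals after compound addition to TRHR-HEK293 cells (18 h seeded, 2 h dye-loaded at 37 C). Fifteen concentrations, triplicates.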

[10] = qHTS assay to identify small molecule agonists of the TGF-beta/Smad signaling pathway (AID 1346859; active means well fitted activation curve with a large enough effect in the signal ratio in the repeat runs, not every such curve was filed as active; the % refers to the signal ratio; further: series mostly up to about 77 µM)
Method in brief: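 Fluorescence (ex 405 nm; em 460 and 530 nm) was read 2 h after LiveBLAzer FRET substrate at RT. The preceding compound treatment of overnight-plated SBE-bla HEK293T cells lasted 5 h at 37 C.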

Chain of Progesterone receptor (Homo sapiens) (P06401 whole entry, looked up): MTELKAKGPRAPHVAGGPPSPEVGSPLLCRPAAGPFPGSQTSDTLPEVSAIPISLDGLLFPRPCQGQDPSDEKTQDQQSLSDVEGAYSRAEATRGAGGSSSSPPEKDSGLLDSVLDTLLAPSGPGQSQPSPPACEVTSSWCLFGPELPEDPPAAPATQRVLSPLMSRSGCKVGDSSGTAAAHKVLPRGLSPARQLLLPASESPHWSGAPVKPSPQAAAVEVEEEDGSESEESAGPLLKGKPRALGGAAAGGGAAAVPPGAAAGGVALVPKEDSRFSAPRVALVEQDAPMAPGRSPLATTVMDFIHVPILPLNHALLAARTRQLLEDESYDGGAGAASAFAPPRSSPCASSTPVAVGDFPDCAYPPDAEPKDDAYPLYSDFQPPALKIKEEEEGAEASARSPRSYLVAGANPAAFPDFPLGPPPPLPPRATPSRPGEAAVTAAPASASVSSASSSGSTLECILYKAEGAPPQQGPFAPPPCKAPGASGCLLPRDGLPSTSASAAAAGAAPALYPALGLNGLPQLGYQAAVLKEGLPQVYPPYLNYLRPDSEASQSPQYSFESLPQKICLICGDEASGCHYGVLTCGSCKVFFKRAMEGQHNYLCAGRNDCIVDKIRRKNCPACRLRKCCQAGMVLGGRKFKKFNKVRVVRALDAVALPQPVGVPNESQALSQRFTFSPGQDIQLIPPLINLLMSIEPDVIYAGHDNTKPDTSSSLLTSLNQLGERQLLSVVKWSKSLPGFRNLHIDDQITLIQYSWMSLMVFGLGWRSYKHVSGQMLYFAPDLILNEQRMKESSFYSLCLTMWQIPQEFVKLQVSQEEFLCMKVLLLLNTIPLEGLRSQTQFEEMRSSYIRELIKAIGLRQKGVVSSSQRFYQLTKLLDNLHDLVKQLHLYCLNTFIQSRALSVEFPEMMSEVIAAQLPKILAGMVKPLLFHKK
Chain of Thyrotropin-releasing hormone receptor (Homo sapiens) (P34981 whole entry, looked up): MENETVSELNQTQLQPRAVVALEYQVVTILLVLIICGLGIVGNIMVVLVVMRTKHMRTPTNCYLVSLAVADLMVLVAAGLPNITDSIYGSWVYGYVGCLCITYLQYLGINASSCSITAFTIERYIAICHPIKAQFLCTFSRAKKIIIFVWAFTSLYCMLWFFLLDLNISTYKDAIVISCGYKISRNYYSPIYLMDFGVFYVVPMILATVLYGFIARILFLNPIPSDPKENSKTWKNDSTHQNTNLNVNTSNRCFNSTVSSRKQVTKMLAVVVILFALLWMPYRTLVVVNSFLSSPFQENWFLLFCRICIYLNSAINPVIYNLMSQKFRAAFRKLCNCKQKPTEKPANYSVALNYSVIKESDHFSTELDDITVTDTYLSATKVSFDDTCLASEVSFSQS

SMILES	Potency [1]	Potency [2]	Potency [3]	Potency [4]	Potency [5]	Potency [6]	outcome [7]	outcome [8]	outcome [9]	outcome [10]
O=[N+]([O-])c1cccc(O)c1	inactive	inactive	inactive	inactive	inactive	inactive	inactive	inactive	inactive	
Cc1ncsc1CCCl	inactive	inactive	inactive	inactive	inactive	inactive	inactive	inactive	inactive	
COc1cc(C[C@@H](C)N)c(OC)cc1C	inactive	inactive	inactive	inactive		inactive	inactive	inactive	inactive	inactive
O=S(=O)(O)C(F)(F)C(F)(F)C(F)(F)C(F)(F)C(F)(F)C(F)(F)F	inactive	inactive	inactive	inactive		inactive	inactive			inactive
CC(C)NCC(O)c1ccc(N)c(C#N)c1 (stereo not drawn)	inactive	inactive	inactive		inactive	inactive	inactive			
CCOP(=O)(N=C1SCCS1)OCC	inactive	inactive	inactive		inactive	inactive	inactive	inactive	inactive	inactive
CCOP(=S)(OCC)SCSc1ccc(Cl)cc1	inactive	inactive	4.86 µM (active)		inactive	inactive	inactive	inactive	inactive	inactive
CC(N)=S	inactive	inactive	inactive		inactive	inactive	inactive	inactive	inactive	inactive
CCCSC(=O)Cl	inactive	inactive	inactive		inactive	inactive	inactive			inactive
CCCCN(CCCCO)N=O	inactive	inactive	inactive		inactive	inactive	inactive	inactive	inactive	inactive
CC(C1CC1)C(O)(Cn1cncn1)c1ccc(Cl)cc1 (stereo not drawn)	inactive	inactive	48.3 µM (active)			inactive	inactive	inactive	inactive	inactive
CCSC(=O)N(CC)C1CCCCC1	inactive	inactive	inactive		inactive	inactive	inactive	inactive	inactive	
O=[N+]([O-])c1cccc2cccnc12	inactive	inactive	inactive		inactive	inactive	inactive	inactive	inactive	inactive
